B2AR arrestin: qHTS assay of beta-arrestin-biased ligands of beta2-adrenergic receptor | beta-arrestin recruitment to beta2AR, cell-based reporter | actives 0.02% (n = 330,000) | AID 492947, 2010 | Potency, µM (doses to about 46.1 µM), hits mostly activators | Beta-2 adrenergic receptor (Homo sapiens), P07550; further: nearly all actives have a fitted effect of over 65% in size
Target sequence (P07550 whole entry, looked up): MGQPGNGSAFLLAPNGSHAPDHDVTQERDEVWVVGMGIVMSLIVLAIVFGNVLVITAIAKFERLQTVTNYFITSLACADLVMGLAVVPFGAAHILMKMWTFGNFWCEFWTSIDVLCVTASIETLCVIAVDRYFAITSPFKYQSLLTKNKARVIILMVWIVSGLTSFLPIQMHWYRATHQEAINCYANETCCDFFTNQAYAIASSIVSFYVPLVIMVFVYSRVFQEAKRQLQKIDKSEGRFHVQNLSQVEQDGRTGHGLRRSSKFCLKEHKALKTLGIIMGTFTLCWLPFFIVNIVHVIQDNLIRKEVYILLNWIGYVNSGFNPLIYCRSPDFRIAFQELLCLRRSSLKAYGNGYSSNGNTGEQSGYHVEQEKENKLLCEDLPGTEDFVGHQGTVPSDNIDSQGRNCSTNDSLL
D3 ag: qHTS of D3 Dopamine Receptor Agonist: qHTS; D3R DiscoveRx beta-arrestin cells, luminescence, 90 min; AID 652048, 2013; max activation, %; actives 0.58% (n = 410,000); in the data active means max activation above about 30%
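Cells at 1500/well, incubated overnight, then treated with pinned compounds (dopamine as control) for 90 min at 37 degrees C. DiscoveRx reagent added for 30 - 60 minutes at room temperature; luminescence read.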
D3 antag: qHTS of D3 Dopamine Receptor Antagonist: qHTS | D(3) dopamine receptor (Homo sapiens), P35462 | actives 2.5% (n = 360,000) | max response, negative = inhibition, % | D3R cells, DiscoveRx beta-arrestin luminescence, antagonist mode; active compounds read low; in the data active means max response below about -50%; inconclusive means no clear call, values can overlap the other calls
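Cells plated overnight at 1500 cells/well, then exposed to library compounds with dopamine controls for 90 minutes at 37 degrees C. DiscoveRx reagent added for 30–60 minutes at room temperature; luminescence read, quantitative HTS format.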
a7 integrin act: qHTS for Activators of Integrin-Mediated Alleviation for Muscular Dystrophy; alpha7betagal myoblasts, beta-gal FDG fluorescence, 48 h; Potency, µM (series often up to 38.3 µM), most hits filed as activators; actives 0.064% (n = 350,000); AID 624291, 2012; further: nearly all actives have a fitted effect of over 60% in size
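Alpha7betagal+/- myoblasts (passage 13) were plated 16-24 hr, then exposed to compounds (1:260 dilution of DMSO stock) for 48 hours at 37C. After MPER lysis, β-galactosidase reporter activity was read as FDG fluorescence (ex 480/em 540) after 30 minutes.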
mIDH1 inhibitor: qHTS for Inhibitors of mutant isocitrate dehydrogenase 1 (IDH1): qHTS; Potency, µM (series often up to 76.6 µM), usual class: inhibitors; AID 602179, 2012; actives 0.093% (n = 390,000); Isocitrate dehydrogenase [NADP] cytoplasmic (Homo sapiens), O75874; IDH1-R132H enzyme, NADPH consumption, diaphorase/resazurin fluorescence; further: nearly all actives have a fitted effect of over 65% in size
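IDH1-R132H (0.5 ug/mL) preincubated 30 min with compound, then NADPH (0.016 mM) and alpha-KG (2 mM) added; 80 min at RT, pH 7.5. Remaining NADPH coupled via diaphorase/resazurin to fluorescence (540/590 nm); concentration-response curves normalized to no-enzyme control.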
A number is an active result; – = inactive; ? = inconclusive; · = not tested or not shown. Hits are enriched below; roughly 2.9% of the tested compounds scored in any of these assays. Unless noted, the call rests on the fitted dose curve; in most records, active means well fitted curve in the direction sought with a large enough effect; inconclusive means small, poorly fitted or top-dose-only effect, or another doubt; inactive means no such curve, though single readings can be large; an effect the other way counts as inactive or inconclusive.

SMILES | B2AR arrestin | D3 ag | D3 antag | a7 integrin act | mIDH1 inhibitor
O=C(CNC(=S)N(CCCN1CCOCC1)Cc1cccs1)NCc1ccccc1Cl | – | – | -58 | – | –
CC(C)Oc1ccc(C(=O)N2CC(=O)Nc3ccc(F)cc3C2c2ccc(F)cc2)cc1 (configuration not stated) | · | – | · | · | –
CC1CCCCN1c1ncnc(N)c1[N+](=O)[O-] (configuration not stated) | – | – | – | 4.47µM | –
CCCOc1ccc(C(=O)NCC(c2cccs2)N(C)C)cc1OC (configuration not stated) | – | – | ? | – | –
COc1cc(C)c(CN2CCC(Cc3ccccc3)CC2)cc1C | – | – | ? | – | –
O=S(=O)(NCC(c1ccco1)N1CCOCC1)c1ccc(F)cc1 (configuration not stated) | · | – | · | · | –
Cc1cc(C(=O)N/N=C/c2cc(Cl)cc([N+](=O)[O-])c2O)c2ccccc2n1 | – | – | -66 | – | –
COc1ccc(CNC(=O)Cc2c(C)c3cc4c(C)coc4cc3oc2=O)cc1 | · | – | · | · | –
CC1CCCc2sc3nc(N4CCN(CCO)CC4)n4ncnc4c3c21 (configuration not stated) | – | – | -56.3 | – | –
CCOc1ccc(OCC)c(NS(=O)(=O)c2ccc(-c3coc(C)n3)cc2)c1 | · | – | · | · | –
Cc1ccccc1OCc1nc2c3cnn(-c4cccc(F)c4)c3ncn2n1 | · | – | · | · | ·
CCOC(=O)c1sc(NS(=O)(=O)c2ccc(F)cc2)nc1C | – | – | – | – | –
Cc1ccc(-c2cccc(C(=O)NCCc3ccccc3)n2)c2ccccc12 | – | – | – | – | –
CC(=O)NN1C(=O)/C(=C\c2ccc(Br)o2)SC1=S | – | – | -59.4 | – | –
COc1ccccc1Nc1c2c(nc3ccc(NC(=O)c4cccc(OC)c4OC)cc13)CCCC2 | · | 53.6 | · | · | ?
Cc1ccc(NC(=O)CN(C)C(=O)c2ccc(Cl)nc2)cc1 | – | – | -84 | – | –
CCn1nc(-c2ccccc2)c(-c2ccccc2)c(C(=O)Nc2ccc(NC(C)=O)cc2)c1=O | · | – | · | · | –
COc1ccc(-c2cc(-c3ccccc3)nc(SCC(=O)Nc3ncc(C)s3)c2C#N)cc1 | – | – | -56 | – | –
COc1cccc(-c2nc(CN3CCN(C(=O)c4ccco4)CC3)c(C)o2)c1OC | · | – | – | – | –
C[C@H](O)[C@@H]1CN2CCc3c([nH]c4ccccc34)[C@@H]2C[C@@H]1N(C)C(=O)Nc1ccccc1 | · | – | – | – | –
O=C(CSc1nc(C2CC2)nc2sc3c(c12)CCCC3)NCc1ccco1 | – | – | -112 | – | –
Cc1ccc(NC(=O)Cn2c(O)c(N=NC(=O)c3cc([N+](=O)[O-])ccc3O)c3ccccc32)cc1 | – | · | · | · | ·
CCN(CCCC(=O)c1ccc(F)cc1)CCc1ccccc1 | – | 32 | – | – | –
COc1ccc(CNC(=O)[C@@H](NC(=O)C2CCN(C(=O)[C@@H](N)Cc3ccccc3)CC2)C(C)C)cc1 | – | – | – | – | –
CC(=O)Nc1ccc(NC(=O)C2Cc3c(-c4cccc(C(C)=O)c4)ccnc3O2)cc1 (configuration not stated) | · | – | – | · | ·
SMILES | B2AR arrestin | D3 ag | D3 antag | a7 integrin act | mIDH1 inhibitor
COc1cccc(N2CCN(C(=O)CC(NC(=O)c3ccccc3)c3ccccc3)CC2)c1 (configuration not stated) | – | – | -54 | – | –
Cc1ccc(NC(=O)CSc2nc(=O)cc(N)n2-c2ccccc2)cc1 | – | – | – | – | –
O=C(CN1CCN(Cc2ccccc2)CC1)N1CCCc2ccccc21 | – | – | -51.0 | – | –
Cc1ccc(-c2onc3ccc(C(=O)/C=C/N(C)C)cc23)cc1 | – | – | – | 3.55µM | –
Cc1nc2ccc(N)cc2c(=O)n1Cc1ccc(Cl)cc1 | – | – | – | – | –
CCCCCCN1CCN(C2CN(Cc3cn(Cc4cc(C)cc(C)c4)nn3)S(=O)(=O)C2)CC1 (configuration not stated) | · | – | – | · | ·
C=C1CC[C@@H]2[C@](C)(CO)[C@H](O)CC[C@@]2(C)[C@@H]1C/C=C1/C(=O)OC[C@H]1O | · | – | · | · | ·
Cc1ccc(C)c(OCCOCCN2CC(C)OC(C)C2)c1C (configuration not stated) | – | – | -75 | – | –
Cc1ccnc2c1ccc1c(C)ccnc12 | – | – | -100 | – | –
O=[N+]([O-])c1ccc(N/N=C/c2cccc(O)c2O)cc1 | – | – | -50.3 | – | –
CCOC(=O)c1cnc(-n2nc(C)cc2C)nc1N(CC)CC | ? | – | -59 | – | –
Cc1oc(C(C)(C)C)cc1C(=O)NC1CCN(Cc2ccccc2)CC1 | – | – | -79.7 | – | –
O=C(NCc1ccccc1)c1nc(S(=O)(=O)Cc2ccccc2)ncc1Cl | – | – | -78 | – | –
COc1cccc(-n2cc(CNCc3cn(C)nc3-c3ccccc3F)cn2)c1 | – | 67 | – | – | –
COCCOc1cc(Nc2nnc(C(F)(F)F)s2)c(Cl)cc1Cl | – | – | -63.8 | – | –
O=C(Nc1ccccc1)Nc1ccc(Cl)c(S(=O)(=O)N2CCOCC2)c1 | – | – | -51 | ? | –
CC1CN(Cc2c(O)ccc3c2oc(=O)c2ccccc23)CC(C)O1 (configuration not stated) | – | – | -66 | – | –
O=C1CC(c2cccc(Cl)c2)CC(O)=C1C=NCCCO (configuration not stated) | – | – | -89.7 | – | –
Cn1cccc1-c1cc2n(n1)CCC(=O)N2CCCC(=O)NCc1ccc(F)cc1 | · | – | · | · | –
CNC(=O)CSc1nnc(C2CC2)n1-c1ccccc1 | – | – | – | – | –
CC(=O)NN1C(=O)/C(=C/c2ccc(Br)o2)SC1=S | – | – | – | – | –
